MEP2 TOR yeast = yeast TOR pathway MEP2-GFP modulation; S. cerevisiae MEP2-GFP strain, flow cytometry GFP, 3 h; 100% = DMSO control level; GFP response vs DMSO, % at 10 µM; actives 0.51% (n = 330,000);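 active means GFP response versus DMSO above a set limit, roughly screen mean plus 3 SD, cut at about 180% in these data; inconclusive means fewer than 70 cells counted for a yeast strain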;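 further: median GFP fluorescence of the barcode-gated MEP2-GFP cells per well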
AGP1-GFP MLPCN = modulators of TOR pathway AGP1-GFP in S. cerevisiae. GFP response vs DMSO, % at 10 µM. S. cerevisiae AGP1-GFP multiplex flow cytometry, 3 h; GFP as percent of DMSO wells. actives 0.02% (n = 320,000). AID 2066;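 active means GFP response relative to DMSO above a set limit, near screen average plus 3 SD, cut at about 150% in these data; inconclusive means fewer than 70 cells counted for the yeast strain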;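 further: median GFP channel fluorescence of the gated AGP1 strain per well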
CIT2-GFP yeast = modulators of TOR pathway CIT2-GFP in S. cerevisiae; actives 0.065% (n = 320,000); GFP response vs DMSO, % at 10 µM; S. cerevisiae CIT2-GFP strain, flow cytometry, 3 h; 100 means same as DMSO wells;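 active means GFP response relative to DMSO above a set limit, near the screen mean plus 3 SD, cut at about 150% in these data; inconclusive means Fewer than 70 cells measured for a yeast strain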;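 further: ratio of well median GFP fluorescence to mean of DMSO wells on the plate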
RPL19A-GFP yeast = alters RPL19A-GFP fluorescence in TOR pathway yeast screen; S. cerevisiae RPL19A-GFP strain, flow cytometry, 3 h; active compounds read low; percent response vs DMSO, % at 10 µM; actives 0.3% (n = 330,000);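 active means percent response vs DMSO below 50%; inconclusive means fewer than 70 events counted for the yeast strain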;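 further: median channel GFP fluorescence of the barcoded RPL19A-GFP strain; lower means less RPL19A-GFP as with rapamycin TOR inhibition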
Myeloid diff MLP = compounds promoting myeloid differentiation. actives 1% (n = 360,000). ER-HoxA9 myeloid progenitors, lysozyme-GFP differentiation, flow cytometry. AID 624256. calls only at 10 µM;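 active means normalized GFP-positive differentiation at or above the plate's own cutoff, the solvent-only control mean plus 3 SD; inconclusive means no clear call, values can overlap the other calls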;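 further: cells exposed to compound for four days before flow analysis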
LAP4-GFP MLPCN = modulators of TOR pathway LAP4-GFP in S. cerevisiae; AID 2023; S. cerevisiae LAP4-GFP multiplex, flow cytometry GFP, 3 h; median GFP as percent of DMSO wells; GFP response vs DMSO, % at 10 µM; actives 0.34% (n = 320,000);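 active means GFP response vs DMSO above a set limit, about the screen mean plus 3 SD, cut at about 150% in these data; inconclusive means under 70 cell events counted for the yeast strain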
Hits are given with their value; n = inactive; u = inconclusive; x = not tested or not shown; + = active, no number; [ ] = dose if it differs, or a comment. Rows were chosen to be rich in hits. Some 1.8% of all compounds tested hit in one or more screens of this group.

SMILES | MEP2 TOR yeast | AGP1-GFP MLPCN | CIT2-GFP yeast | RPL19A-GFP yeast | Myeloid diff MLP | LAP4-GFP MLPCN
O=C(/C=C/c1cccs1)c1cc(Cl)ccc1O | n | n | n | n | n | n
Nc1ccccc1Nc1cc(-c2ccccc2)nn1-c1ccccc1 | n | n | n | n | + | n
CC1=C(C(N)=O)C(c2cccs2)NC(=O)N1 (configuration not stated) | n | n | n | n | n | n
COc1ccc(CC(=O)OCC(=O)NCc2ccco2)cc1 | n | n | n | n | n | n
Cc1onc(-c2c(Cl)cccc2Cl)c1NC(=O)NNc1ccccn1 | n | n | n | n | n | n
COc1ccc(C(=O)N(C(C)C)C(C)C)c(OC)c1 | 233.8[may fluoresce violet] | u | u | 38.1[may fluoresce violet] | n | n
COc1ccc(N2CCN(C(=O)COC(=O)c3ccco3)CC2)cc1 | n | n | n | n | + | n
NC(=O)c1ccc(N2CCN(c3ccccc3O)CC2)c([N+](=O)[O-])c1 | n | n | n | n | n | n
CC(C)NC(=O)c1ccc2c(c1)N(CC(=O)N1CCOCC1)C(=O)C(C)(C)O2 | n | n | n | n | n | n
COC(=O)C1=CN(c2cc(C)cc(C)c2)C=C(C(=O)OC)C1c1ccc(OC)c(O)c1 | n | n | n | n | n | n
CC(C)Cc1ccc(C(C)C(=O)O)cc1 (configuration not stated) | n | n | n | n | + | n
COc1ccc(N2CCN(Cc3nc4c(c(=O)[nH]c(=O)n4C)n3Cc3cccc(Cl)c3)CC2)cc1 | n | n | n | n | + | n
Cc1nnc(SCC(=O)Nc2cccc(Br)c2)s1 | n | n | n | n | n | n
NC(=O)CCN(C(=O)c1cccc(S(=O)(=O)N2CCc3ccccc32)c1)c1ccccc1 | n | n | n | n | n | n
Cc1ccc(-n2c(C)cc(/C=N/NC(=O)Cn3c4ccccc4c(=O)c4ccccc43)c2C)cc1 | 244[may fluoresce violet] | n | u | 37[may fluoresce violet] | n | n
O=C(Cc1ccc([N+](=O)[O-])cc1)Nc1ccc(Br)cn1 | n | n | n | n | n | n
CC(C)(C)n1nnnc1CN1CCN2CCCC2C1 (configuration not stated) | n | n | n | n | n | n
CCOC(=O)CC(=O)CSc1nc(-c2ccccc2)cc(-c2ccccc2)c1C#N | n | n | n | n | + | n
COc1cc(/C=C/C(=O)c2ccc3c(c2)OCCO3)cc(Br)c1OCC(=O)N(C)C | n | n | n | n | + | n
CS(=O)(=O)N1CCN(c2ccccc2NC(=O)c2cc3ccccc3o2)CC1 | 345[may fluoresce violet] | u | u | 24[may fluoresce violet] | n | n
CCC(C)NCCCOc1cc(Cl)ccc1Cl (configuration not stated) | 609.1[may fluoresce violet] | x | u | 42.0[may fluoresce violet] | n | n
O=C(N[C@@H](c1ccccc1)[C@H](O)c1ccccc1)[C@@H]1CCCN1C(=O)OCc1ccccc1 | x | x | x | x | n | x
COCCCNC(=O)CCCn1c(=O)c2ccccc2n(CC(=O)Nc2c(C)cc(C)cc2C)c1=O | n | n | n | n | + | n
COc1ccccc1C(=O)Nc1ccc2c(c1)nc1n2CCN(C2CCCCC2)C1 | n | n | n | n | + | n
O=C(/C(=C/c1ccc(Cl)cc1)c1nc2ccccc2[nH]1)c1ccccc1 | n | n | n | n | + | n
SMILES | MEP2 TOR yeast | AGP1-GFP MLPCN | CIT2-GFP yeast | RPL19A-GFP yeast | Myeloid diff MLP | LAP4-GFP MLPCN
CC1CCCN(CC(=O)Nc2ccc(S(=O)(=O)N3CCCC3)cc2)C1 (configuration not stated) | n | n | n | n | + | n
COCCCNC(=O)CCn1c(=O)c2ccccc2n(CC(=O)Nc2c(C)cccc2C)c1=O | n | n | n | n | n | n
CN(C)CCN(C(=O)c1cccc(Cl)c1)c1nc2c(Cl)cccc2s1 | n | n | n | n | n | n
CCCS/C(N)=N/N=C/c1cc(C)ccc1O | 233.9[may fluoresce violet] | x | u | n | n | n
O=C(COC(=O)CN1C(=O)c2cccc([N+](=O)[O-])c2C1=O)NC1CCS(=O)(=O)C1 (configuration not stated) | n | n | n | n | n | n
COc1ccc(NC(=O)N2CCN(c3nc(-c4cccc(OC)c4)cs3)CC2)cc1 | n | n | n | n | + | n
